Test systems include HCT-15 colon; HT29 colon; SNB-75 CNS; SNB-19 CNS; U251 CNS; PC-3 prostate; UACC-62 melanoma; LOX IMVI melanoma; SK-MEL-28 melanoma.
Holding throughout (experiment): NCI-60 one-dose screen, 48 h (100 = growth as untreated, 0 = no growth, -100 = all killed)
Details in all cases: 10 µM unless noted

SMILES strings stand for the structures. About 83,000 compounds went through this panel and 20% of them were active in at least one assay; those are over-represented in the sample as a whole.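 Growth was measured after 48 h exposure to one concentration of compound in 96-well plates. Values under 10 count as active.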 A number with no mark means an inactive call. Activity calls are given as the source filed them.

In the case of `CCCOc1ccc2nc(NC(=O)OC)[nH]c2c1`, the growth in the experiment on HCT-15 colon was 12.4%; in the experiment on HT29 colon, 0.423% (active); in the experiment with SNB-75 CNS, 46.1%; in the experiment with SNB-19 CNS it was 34%; in the experiment on U251 CNS, 12.7%; in the experiment with PC-3 prostate it was 19.7%. For the same compound, the results for the growth in the experiment on UACC-62 melanoma, with LOX IMVI melanoma and in the experiment with SK-MEL-28 melanoma were 22.3%, 24.4% and 66.5%, respectively.

In the case of `N#CN1CCC[C@H]1C(=O)N1CCc2c(-c3[nH]nc4ncccc34)cccc21`, the growth in the experiment on HCT-15 colon is 7.65% (active); in the experiment on HT29 colon it was -53.9% (active); with SNB-75 CNS, -16% (active); in the experiment on SNB-19 CNS, 17.1%; in the experiment on U251 CNS it was -27.6% (active); in the experiment with PC-3 prostate, 21.6%. In addition, the results for the growth in the experiment with UACC-62 melanoma, with LOX IMVI melanoma and in the experiment with SK-MEL-28 melanoma were 7.64% (active), 4.55% (active) and 24.6%, respectively.

On to `COc1cc(-c2nc3ccccc3[nH]2)ccc1OCc1nnc(-c2ccc(CC(C)C)cc2)o1`, for which the growth in the experiment with HCT-15 colon was 76.5%; in the experiment with HT29 colon, 75.2%; in the experiment on SNB-75 CNS, 94.3%; in the experiment on SNB-19 CNS, 91.8%; with U251 CNS, 69.5%; in the experiment with PC-3 prostate, 86%. Moreover, the growth in the experiment with UACC-62 melanoma is 92.7%; in the experiment on LOX IMVI melanoma, 103%; in the experiment with SK-MEL-28 melanoma, 93.5%.

As to `CNC(=O)c1cc(Oc2ccc(NC(=O)Nc3ccc(Cl)c(OC(F)(F)F)c3)c(F)c2)ccn1`, the growth in the experiment with HCT-15 colon is 28.8%; in the experiment with HT29 colon, 14%; with SNB-75 CNS, 83%; with SNB-19 CNS it was 30.3%; in the experiment on U251 CNS, 32.3%; with PC-3 prostate, 22.1%. The growth is 5.13% (active) with UACC-62 melanoma, 17.2% in the experiment on LOX IMVI melanoma and 13.7% in the experiment with SK-MEL-28 melanoma.

As for `CCCn1c(=O)[nH]c(N)c([C@H]2c3ccccc3Oc3[nH]c(=O)n(CCC)c(=O)c32)c1=O`, the growth was 48.9% with HCT-15 colon; 85.3% in the experiment on HT29 colon; 82.9% in the experiment on SNB-75 CNS; 97.8% in the experiment with SNB-19 CNS; 81.8% in the experiment with U251 CNS; 107% in the experiment with PC-3 prostate. The results for the growth in the experiment on UACC-62 melanoma, with LOX IMVI melanoma and with SK-MEL-28 melanoma were 80.6%, 64.8% and 73%, respectively.

Take `CN(C)c1ccc(N=Nc2ccccn2)c(O)c1`: the growth with HCT-15 colon is 31.6%; in the experiment on HT29 colon, 24.1%; in the experiment on SNB-75 CNS it was 42.7%; in the experiment with SNB-19 CNS it was 18.6%; with U251 CNS, 11.7%; in the experiment on PC-3 prostate, 33.8%. Further, the growth in the experiment with UACC-62 melanoma was -28.3% (active); in the experiment with LOX IMVI melanoma, 8.14% (active); in the experiment with SK-MEL-28 melanoma, 32.8%.

Take `COc1cc2c(cc1-c1c(C)noc1C)ncc1nc(C3CCOCC3)n([C@H](C)COC(F)F)c12`: the growth in the experiment with HCT-15 colon was 22.8%; with HT29 colon, 24.5%; with SNB-75 CNS, 29.9%; with SNB-19 CNS it was 47.6%; in the experiment on U251 CNS it was 51.8%; in the experiment with PC-3 prostate it was 34.3%. Besides, the growth in the experiment with UACC-62 melanoma was 17.8%; in the experiment on LOX IMVI melanoma, 12.6%; with SK-MEL-28 melanoma it was 55.8%.

As to `Nc1ccc(S(=O)(=O)O)c2ccc(N=Nc3ccc(N=Nc4ccc(S(=O)(=O)O)cc4)c4ccccc34)c(O)c12`, the growth in the experiment with HCT-15 colon is 115%; with HT29 colon, 103%; in the experiment on SNB-75 CNS, 76.5%; with SNB-19 CNS, 95.9%; with U251 CNS, 111%; in the experiment with PC-3 prostate, 91.6%. Moreover, the growth in the experiment on UACC-62 melanoma was 91.3%; in the experiment with LOX IMVI melanoma, 98.1%; with SK-MEL-28 melanoma, 109%.

As for `Cc1cc(N2CCCCC2)nc(NC2CCCC(Nc3ccnc4cc(Cl)ccc34)C2)n1` (configuration not stated), the growth is -67.6% (active) in the experiment on HCT-15 colon; -59.9% (active) in the experiment on HT29 colon; -80.9% (active) in the experiment with SNB-75 CNS; -20.7% (active) in the experiment with SNB-19 CNS; -97.4% (active) with U251 CNS; -72.8% (active) in the experiment with PC-3 prostate. Also, the growth was -86.2% (active) in the experiment with UACC-62 melanoma, -84.9% (active) in the experiment with LOX IMVI melanoma and -84% (active) in the experiment on SK-MEL-28 melanoma.

Regarding `CN1CCN(c2nc(NCCCCNc3ccnc4cc(Cl)ccc34)c3ccccc3n2)CC1`, the growth is 37.4% in the experiment on HCT-15 colon; 4.42% (active) in the experiment with HT29 colon; 76.9% with SNB-75 CNS; 53.5% in the experiment on SNB-19 CNS; 2.52% (active) in the experiment with U251 CNS; 66.3% with PC-3 prostate. Moreover, the growth with UACC-62 melanoma is 63.9%; with LOX IMVI melanoma, 2.66% (active); in the experiment on SK-MEL-28 melanoma, -0.901% (active).

In the case of `COc1cc(/C=C/c2cc(/C=C/c3ccc(O)c(OC)c3)n(-c3c(C)cccc3C)c(=O)n2)ccc1O`, the growth in the experiment on HCT-15 colon is 8.19% (active); in the experiment with HT29 colon it was -37.8% (active); in the experiment on SNB-75 CNS, -12.4% (active); in the experiment with SNB-19 CNS it was 13.9%; with U251 CNS, 2.81% (active); in the experiment on PC-3 prostate it was -2.22% (active). In addition, the growth in the experiment with UACC-62 melanoma is -11.3% (active); in the experiment with LOX IMVI melanoma, 0.0749% (active); in the experiment on SK-MEL-28 melanoma it was 0.867% (active).

Take `Nc1n[nH]c2ccc([C@@H]3Nc4ccc5cn[nH]c5c4[C@H]4C5CCC(C5)[C@@H]34)cc12` (some centres not stated): the growth was 15% in the experiment on HCT-15 colon; 13.1% in the experiment on HT29 colon; -12.5% (active) in the experiment with SNB-75 CNS; 31.4% in the experiment with SNB-19 CNS; 23% with U251 CNS; 16.4% with PC-3 prostate. Besides, the growth in the experiment on UACC-62 melanoma was 39.4%; in the experiment on LOX IMVI melanoma it was 31.9%; with SK-MEL-28 melanoma, 61%.

In the case of `Cc1cc(N2CCSCC2)nc(NC2CCCC(Nc3ccnc4cc(Cl)ccc34)C2)n1` (configuration not stated), the growth in the experiment with HCT-15 colon was -67.8% (active); with HT29 colon, -58.7% (active); with SNB-75 CNS, -60.1% (active); with SNB-19 CNS it was 1.4% (active); in the experiment on U251 CNS it was -65.7% (active); in the experiment on PC-3 prostate it was -45.7% (active). Further, the results for the growth with UACC-62 melanoma, in the experiment with LOX IMVI melanoma and in the experiment on SK-MEL-28 melanoma were -87.8% (active), -84.8% (active) and -79.9% (active), respectively.

These data come from PubChem BioAssay (NCI).
